Test results from article PMC7862700, “An all-to-all approach to the identification of sequence-specific readers for epigenetic DNA modifications on cytosine”.

Assays:
Experiment in all cases: DAPPL (digital affinity profiling via proximity ligation, sequencing); 10 mM Tris-HCl pH 7.5, 50 mM NaCl, 1 mM DTT, 4% glycerol, room temperature, 30 min; GST-TFs on glutathione beads, 16-mer random dsDNA library, 0.1% formaldehyde crosslink after washing; high values mean tight binding
Conditions in all cases: protein: recombinant; tags: N-terminal GST; dsDNA, one strand shown
FLI1 = biological target: T1, FLI1 (Homo sapiens, UniProt Q01543 1-452)
T1 sequence: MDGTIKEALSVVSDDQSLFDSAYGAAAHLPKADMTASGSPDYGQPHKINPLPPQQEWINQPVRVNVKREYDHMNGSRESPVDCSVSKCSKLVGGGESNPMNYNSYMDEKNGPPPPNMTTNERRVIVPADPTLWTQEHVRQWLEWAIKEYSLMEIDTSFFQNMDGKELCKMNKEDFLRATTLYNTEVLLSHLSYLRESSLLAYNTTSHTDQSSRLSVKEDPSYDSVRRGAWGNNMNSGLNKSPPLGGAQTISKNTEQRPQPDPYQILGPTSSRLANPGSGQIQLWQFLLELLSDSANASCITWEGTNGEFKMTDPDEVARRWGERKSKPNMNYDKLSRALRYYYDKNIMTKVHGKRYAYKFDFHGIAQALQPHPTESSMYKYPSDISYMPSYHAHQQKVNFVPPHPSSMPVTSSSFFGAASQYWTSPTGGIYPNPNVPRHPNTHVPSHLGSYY
Method in brief: (§1)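 Each value of binding signal is a hexamer's read frequency for a factor divided by the same hexamer's frequency in the tag-only sample. Barcoded, bead-captured GST fusions of human transcription factors made in yeast were pooled with that sample and incubated with 200 nmole of a random double-stranded 16-mer DNA library in Tris/NaCl/DTT/glycerol buffer at room temperature for 30 min. Washing, 0.1% formaldehyde crosslinking, proximity ligation, PCR and Illumina NextSeq500 sequencing followed.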

ELK1 = biological target: T2, ELK1 (Homo sapiens, UniProt P19419 1-428)
T2 sequence: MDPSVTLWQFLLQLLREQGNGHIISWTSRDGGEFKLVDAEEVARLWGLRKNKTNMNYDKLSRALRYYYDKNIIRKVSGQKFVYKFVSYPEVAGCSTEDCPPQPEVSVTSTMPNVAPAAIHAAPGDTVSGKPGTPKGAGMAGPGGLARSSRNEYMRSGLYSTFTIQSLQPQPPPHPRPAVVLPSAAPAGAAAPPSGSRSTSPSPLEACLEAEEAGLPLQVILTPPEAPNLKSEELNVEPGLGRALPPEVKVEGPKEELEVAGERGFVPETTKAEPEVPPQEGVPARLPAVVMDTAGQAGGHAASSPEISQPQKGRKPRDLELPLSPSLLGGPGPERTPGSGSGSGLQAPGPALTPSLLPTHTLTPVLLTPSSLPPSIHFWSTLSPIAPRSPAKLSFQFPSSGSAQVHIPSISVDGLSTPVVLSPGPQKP
Method in brief: as §1

GABPA = biological target: T3, GABPA (Homo sapiens, UniProt Q06546 1-454)
T3 sequence: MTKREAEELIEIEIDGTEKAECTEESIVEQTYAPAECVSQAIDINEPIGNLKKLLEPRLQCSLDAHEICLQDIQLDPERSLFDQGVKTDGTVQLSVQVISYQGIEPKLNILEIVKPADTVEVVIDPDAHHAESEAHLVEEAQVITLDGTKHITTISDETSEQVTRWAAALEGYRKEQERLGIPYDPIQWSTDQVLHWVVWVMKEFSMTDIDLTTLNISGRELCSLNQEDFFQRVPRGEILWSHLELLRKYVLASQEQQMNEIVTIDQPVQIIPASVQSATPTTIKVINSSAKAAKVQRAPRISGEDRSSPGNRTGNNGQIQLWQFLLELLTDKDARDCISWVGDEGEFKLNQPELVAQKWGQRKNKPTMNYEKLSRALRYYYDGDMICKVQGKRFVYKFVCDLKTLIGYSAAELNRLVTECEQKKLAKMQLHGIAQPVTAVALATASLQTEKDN
Method in brief: as §1

ERG = biological target: T4, ERG (Homo sapiens, UniProt P11308 1-479)
T4 sequence: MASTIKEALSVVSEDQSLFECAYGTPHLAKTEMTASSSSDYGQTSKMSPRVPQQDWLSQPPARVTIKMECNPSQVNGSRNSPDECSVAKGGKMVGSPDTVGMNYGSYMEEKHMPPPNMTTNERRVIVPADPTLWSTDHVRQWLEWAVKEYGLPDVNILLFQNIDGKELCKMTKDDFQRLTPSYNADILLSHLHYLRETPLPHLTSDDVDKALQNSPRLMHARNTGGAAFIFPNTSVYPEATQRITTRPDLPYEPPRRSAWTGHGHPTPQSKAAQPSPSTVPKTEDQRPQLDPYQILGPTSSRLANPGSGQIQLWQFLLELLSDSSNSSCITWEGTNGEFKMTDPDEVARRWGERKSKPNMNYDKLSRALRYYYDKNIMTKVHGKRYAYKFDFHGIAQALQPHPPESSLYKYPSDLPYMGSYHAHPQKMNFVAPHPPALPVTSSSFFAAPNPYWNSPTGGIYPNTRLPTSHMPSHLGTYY
Method in brief: as §1

ELF1 = ELF1 (Homo sapiens, UniProt P32519 1-619)
ELF1, sequence (P32519 whole entry): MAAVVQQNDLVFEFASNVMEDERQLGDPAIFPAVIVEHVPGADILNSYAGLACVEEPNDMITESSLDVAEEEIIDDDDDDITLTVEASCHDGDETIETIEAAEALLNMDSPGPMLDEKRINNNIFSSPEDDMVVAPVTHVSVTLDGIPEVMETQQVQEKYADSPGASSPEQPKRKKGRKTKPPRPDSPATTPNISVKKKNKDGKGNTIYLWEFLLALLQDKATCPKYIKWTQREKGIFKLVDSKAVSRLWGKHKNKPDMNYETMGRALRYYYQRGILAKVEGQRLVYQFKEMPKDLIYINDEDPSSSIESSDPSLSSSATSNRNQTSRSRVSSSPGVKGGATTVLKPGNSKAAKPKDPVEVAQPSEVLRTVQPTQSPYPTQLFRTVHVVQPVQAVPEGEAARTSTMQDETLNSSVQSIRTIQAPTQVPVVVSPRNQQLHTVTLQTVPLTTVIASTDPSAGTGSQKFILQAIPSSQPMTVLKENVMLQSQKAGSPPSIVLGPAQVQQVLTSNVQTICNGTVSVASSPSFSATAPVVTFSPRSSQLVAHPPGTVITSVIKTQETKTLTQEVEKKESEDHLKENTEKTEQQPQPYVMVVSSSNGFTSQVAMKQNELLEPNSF
Method in brief: as §1

EHF = biological target: T5, EHF (Homo sapiens, UniProt Q9NZC4 1-300)
T5 sequence: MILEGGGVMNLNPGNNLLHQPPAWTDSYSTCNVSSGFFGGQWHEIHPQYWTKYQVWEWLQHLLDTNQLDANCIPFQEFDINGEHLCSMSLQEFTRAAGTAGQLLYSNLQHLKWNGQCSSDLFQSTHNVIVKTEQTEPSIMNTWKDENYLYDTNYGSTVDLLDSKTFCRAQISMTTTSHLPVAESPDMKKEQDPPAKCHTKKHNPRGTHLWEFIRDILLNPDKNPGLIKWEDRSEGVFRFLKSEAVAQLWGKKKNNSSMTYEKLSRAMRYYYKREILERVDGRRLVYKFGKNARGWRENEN
Method in brief: as §1

SPI1 [1] = biological target: SPI1 (Homo sapiens, UniProt P17947 1-270)
Method in brief: as §1

SPIB = SPIB (Homo sapiens, UniProt Q01892 1-262)
SPIB, sequence (Q01892 whole entry): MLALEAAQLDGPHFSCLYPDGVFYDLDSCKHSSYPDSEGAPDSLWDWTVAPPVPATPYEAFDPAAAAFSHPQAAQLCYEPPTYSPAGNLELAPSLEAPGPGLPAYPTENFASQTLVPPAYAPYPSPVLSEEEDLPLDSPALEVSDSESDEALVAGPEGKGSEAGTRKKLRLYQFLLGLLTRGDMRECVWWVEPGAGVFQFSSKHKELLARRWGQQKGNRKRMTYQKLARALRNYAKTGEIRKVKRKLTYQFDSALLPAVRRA
Method in brief: as §1

ELK3 = biological target: T6, ELK3 (Homo sapiens, UniProt P41970 1-407)
T6 sequence: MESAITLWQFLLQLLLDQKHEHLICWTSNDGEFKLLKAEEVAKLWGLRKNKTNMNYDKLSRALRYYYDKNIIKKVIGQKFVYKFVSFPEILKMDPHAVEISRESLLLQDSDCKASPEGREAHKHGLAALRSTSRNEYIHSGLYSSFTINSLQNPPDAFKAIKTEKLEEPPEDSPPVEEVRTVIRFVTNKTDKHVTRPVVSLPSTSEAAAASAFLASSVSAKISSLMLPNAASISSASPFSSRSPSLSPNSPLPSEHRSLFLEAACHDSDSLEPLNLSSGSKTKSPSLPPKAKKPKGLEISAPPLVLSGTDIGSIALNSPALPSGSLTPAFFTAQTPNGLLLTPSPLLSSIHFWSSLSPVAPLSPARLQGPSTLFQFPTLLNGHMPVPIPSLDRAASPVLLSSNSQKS
Method in brief: as §1

SPI1 [2] = biological target: SPI1 (Homo sapiens, UniProt P17947 1-270); remark: listed apart in the source
Method in brief: as §1

Sequence	binding signal (FLI1)	binding signal (ELK1)	binding signal (GABPA)	binding signal (ERG)	binding signal (ELF1)	binding signal (EHF)	binding signal (SPI1 [1])	binding signal (SPIB)	binding signal (ELK3)	binding signal (SPI1 [2])
TTCCGC	3.03 fold enrichment (6-mer frequency, TF over GST control)	3.07 fold enrichment (6-mer frequency, TF over GST control)	2.79 fold enrichment (6-mer frequency, TF over GST control)	3.22 fold enrichment (6-mer frequency, TF over GST control)	2.85 fold enrichment (6-mer frequency, TF over GST control)	3.08 fold enrichment (6-mer frequency, TF over GST control)	4.75 fold enrichment (6-mer frequency, TF over GST control)	3.15 fold enrichment (6-mer frequency, TF over GST control)	3.03 fold enrichment (6-mer frequency, TF over GST control)	–
TCCCGG	2.29 fold enrichment (6-mer frequency, TF over GST control)	2.07 fold enrichment (6-mer frequency, TF over GST control)	2.14 fold enrichment (6-mer frequency, TF over GST control)	2.22 fold enrichment (6-mer frequency, TF over GST control)	2.12 fold enrichment (6-mer frequency, TF over GST control)	2.19 fold enrichment (6-mer frequency, TF over GST control)	–	2.43 fold enrichment (6-mer frequency, TF over GST control)	1.96 fold enrichment (6-mer frequency, TF over GST control)	2.01 fold enrichment (6-mer frequency, TF over GST control)
CTCTGC	1.71 fold enrichment (6-mer frequency, TF over GST control)	1.6 fold enrichment (6-mer frequency, TF over GST control)	1.56 fold enrichment (6-mer frequency, TF over GST control)	1.46 fold enrichment (6-mer frequency, TF over GST control)	1.58 fold enrichment (6-mer frequency, TF over GST control)	1.57 fold enrichment (6-mer frequency, TF over GST control)	–	1.52 fold enrichment (6-mer frequency, TF over GST control)	1.4 fold enrichment (6-mer frequency, TF over GST control)	1.53 fold enrichment (6-mer frequency, TF over GST control)
CTTCGC	1.43 fold enrichment (6-mer frequency, TF over GST control)	1.56 fold enrichment (6-mer frequency, TF over GST control)	1.5 fold enrichment (6-mer frequency, TF over GST control)	1.53 fold enrichment (6-mer frequency, TF over GST control)	1.46 fold enrichment (6-mer frequency, TF over GST control)	1.32 fold enrichment (6-mer frequency, TF over GST control)	–	1.6 fold enrichment (6-mer frequency, TF over GST control)	1.7 fold enrichment (6-mer frequency, TF over GST control)	1.42 fold enrichment (6-mer frequency, TF over GST control)
